# Laboratory results: the supplement of paper PMC4466140
# Columns and labels:
# Experiment in all cases: SPOT peptide array binding signal intensity (averaged, normalized) (arbitrary units (background-subtracted, floor 0; scale differs between SH3 domains)); higher = stronger binding of the SH3 domain to the peptide
# CaNbp2 = biological target: CaNbp2
# Summary of the method: (§1)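 GST-fused SH3 domains, from four yeast species, were produced in E. coli BL21(DE3) and captured on glutathione Sepharose. Membranes of cellulose carrying synthetic 15-mer peptides, in which cysteines had been replaced by serines, were exposed to each domain at 10 μg/ml overnight at 4°C in TBS-based blocking buffer. After anti-GST antibody, an HRP anti-mouse secondary and luminol, spots were imaged and quantified using Genespotter. Binding signal is normalized and background-subtracted spot intensity, averaged over replicates, in arbitrary units that differ between domains.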
# CaRvs167 = biological target: CaRvs167
# Summary of the method: as §1
# CaRvs167-3 = biological target: CaRvs167-3
# Summary of the method: as §1
# CaSho1 = biological target: CaSho1
# Summary of the method: as §1
# CaSla1-D1-D2 = biological target: CaSla1-D1-D2
# Summary of the method: as §1
# CaSla1-D3 = biological target: CaSla1-D3
# Summary of the method: as §1
# ScAbp1 = biological target: ScAbp1
# Summary of the method: as §1
# ScBbc1 = biological target: ScBbc1
# Summary of the method: as §1
# ScBem1-D1 = biological target: ScBem1-D1
# Summary of the method: as §1
# ScBzz1-D1 = biological target: ScBzz1-D1
# Summary of the method: as §1
# ScBzz1-D2 = biological target: ScBzz1-D2
# Summary of the method: as §1
# ScCyk3 = biological target: ScCyk3
# Summary of the method: as §1
# ScFus1 = biological target: ScFus1
# Summary of the method: as §1
# ScHof1 = biological target: ScHof1
# Summary of the method: as §1
# ScHse1 = biological target: ScHse1
# Summary of the method: as §1
# ScLsb1 = biological target: ScLsb1
# Summary of the method: as §1
# ScLsb2 = biological target: ScLsb2
# Summary of the method: as §1
# ScLsb3 = biological target: ScLsb3
# Summary of the method: as §1
# ScLsb4 = biological target: ScLsb4
# Summary of the method: as §1
# ScMyo3 = biological target: ScMyo3
# Summary of the method: as §1
# ScMyo5 = biological target: ScMyo5
# Summary of the method: as §1
# ScNbp2 = biological target: ScNbp2
# Summary of the method: as §1
# ScPex13 = biological target: ScPex13
# Summary of the method: as §1
# ScRvs167 = biological target: ScRvs167
# Summary of the method: as §1
# ScSho1 = biological target: ScSho1
# Summary of the method: as §1
# ScSla1-D1-D2 = biological target: ScSla1-D1-D2
# Summary of the method: as §1
# ScSla1-D3 = biological target: ScSla1-D3
# Summary of the method: as §1
# SpAbp1-D1 = biological target: SpAbp1-D1
# Summary of the method: as §1
# SpBbc1 = biological target: SpBbc1
# Summary of the method: as §1
# SpBzz1-D1 = biological target: SpBzz1-D1
# Summary of the method: as §1
# SpBzz1-D2 = biological target: SpBzz1-D2
# Summary of the method: as §1
# SpCyk3 = biological target: SpCyk3
# Summary of the method: as §1
# SpHof1 = biological target: SpHof1
# Summary of the method: as §1
# SpHof1-2 = biological target: SpHof1-2
# Summary of the method: as §1
# SpHof1-3 = biological target: SpHof1-3
# Summary of the method: as §1
# SpHse1 = biological target: SpHse1
# Summary of the method: as §1
# SpLsb1 = biological target: SpLsb1
# Summary of the method: as §1
# SpLsb4 = biological target: SpLsb4
# Summary of the method: as §1
# SpMyo1 = biological target: SpMyo1
# Summary of the method: as §1
# SpNbp2 = biological target: SpNbp2
# Summary of the method: as §1
# SpPex13 = biological target: SpPex13
# Summary of the method: as §1
# SpRvs167 = biological target: SpRvs167
# Summary of the method: as §1
# SpSla1-D1-D2 = biological target: SpSla1-D1-D2
# Summary of the method: as §1
# SpSla1-D3 = biological target: SpSla1-D3
# Summary of the method: as §1
binder,measurement,setting,value
SKIRPTPRKPSRMAT,SPOT peptide array binding signal intensity,CaNbp2,437
same,SPOT peptide array binding signal intensity,CaRvs167,110
same,SPOT peptide array binding signal intensity,CaRvs167-3,23
same,SPOT peptide array binding signal intensity,CaSho1,60
same,SPOT peptide array binding signal intensity,CaSla1-D1-D2,1470
same,SPOT peptide array binding signal intensity,CaSla1-D3,104
same,SPOT peptide array binding signal intensity,ScAbp1,1260
same,SPOT peptide array binding signal intensity,ScBbc1,73.5
same,SPOT peptide array binding signal intensity,ScBem1-D1,14
same,SPOT peptide array binding signal intensity,ScBzz1-D1,32.5
same,SPOT peptide array binding signal intensity,ScBzz1-D2,39
same,SPOT peptide array binding signal intensity,ScCyk3,25
same,SPOT peptide array binding signal intensity,ScFus1,21
same,SPOT peptide array binding signal intensity,ScHof1,10
same,SPOT peptide array binding signal intensity,ScHse1,1130
same,SPOT peptide array binding signal intensity,ScLsb1,328
same,SPOT peptide array binding signal intensity,ScLsb2,3.5
same,SPOT peptide array binding signal intensity,ScLsb3,2130
same,SPOT peptide array binding signal intensity,ScLsb4,117
same,SPOT peptide array binding signal intensity,ScMyo3,0.5
same,SPOT peptide array binding signal intensity,ScMyo5,4
same,SPOT peptide array binding signal intensity,ScNbp2,1100
same,SPOT peptide array binding signal intensity,ScPex13,124
same,SPOT peptide array binding signal intensity,ScRvs167,865
same,SPOT peptide array binding signal intensity,ScSho1,346
same,SPOT peptide array binding signal intensity,ScSla1-D1-D2,2180
same,SPOT peptide array binding signal intensity,ScSla1-D3,202
same,SPOT peptide array binding signal intensity,SpAbp1-D1,1300
same,SPOT peptide array binding signal intensity,SpBbc1,27.5
same,SPOT peptide array binding signal intensity,SpBzz1-D1,284
same,SPOT peptide array binding signal intensity,SpBzz1-D2,1.5
same,SPOT peptide array binding signal intensity,SpCyk3,6
same,SPOT peptide array binding signal intensity,SpHof1,107
same,SPOT peptide array binding signal intensity,SpHof1-2,43
same,SPOT peptide array binding signal intensity,SpHof1-3,235
same,SPOT peptide array binding signal intensity,SpHse1,180
same,SPOT peptide array binding signal intensity,SpLsb1,5
same,SPOT peptide array binding signal intensity,SpLsb4,3850
same,SPOT peptide array binding signal intensity,SpMyo1,9.5
same,SPOT peptide array binding signal intensity,SpNbp2,178
same,SPOT peptide array binding signal intensity,SpPex13,30
same,SPOT peptide array binding signal intensity,SpRvs167,957
same,SPOT peptide array binding signal intensity,SpSla1-D1-D2,33
same,SPOT peptide array binding signal intensity,SpSla1-D3,49.5
